Measurements from article PMC7862700, “An all-to-all approach to the identification of sequence-specific readers for epigenetic DNA modifications on cytosine”.

Columns and labels:
Assay in all cases: DAPPL (digital affinity profiling via proximity ligation, sequencing); 10 mM Tris-HCl pH 7.5, 50 mM NaCl, 1 mM DTT, 4% glycerol, room temperature, 30 min; GST-TFs on glutathione beads, 16-mer random dsDNA library, 0.1% formaldehyde crosslink after washing; high values mean tight binding
FLI1 = target: T1, FLI1 (Homo sapiens, UniProt Q01543 1-452); conditions: protein: recombinant; tags: N-terminal GST; dsDNA, one strand shown
T1 sequence: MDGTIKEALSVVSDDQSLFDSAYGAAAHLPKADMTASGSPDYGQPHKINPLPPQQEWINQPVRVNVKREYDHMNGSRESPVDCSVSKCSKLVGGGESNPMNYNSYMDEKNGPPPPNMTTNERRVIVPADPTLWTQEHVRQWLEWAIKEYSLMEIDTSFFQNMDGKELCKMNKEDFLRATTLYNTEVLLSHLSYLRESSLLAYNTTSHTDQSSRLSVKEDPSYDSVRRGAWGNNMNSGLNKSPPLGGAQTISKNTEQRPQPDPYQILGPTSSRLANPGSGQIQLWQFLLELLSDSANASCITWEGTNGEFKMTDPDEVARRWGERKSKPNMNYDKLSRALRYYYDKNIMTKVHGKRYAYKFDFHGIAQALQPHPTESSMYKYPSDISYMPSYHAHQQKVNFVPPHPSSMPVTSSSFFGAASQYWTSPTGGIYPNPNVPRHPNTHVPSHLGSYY
Method in brief: (§1)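 GST fusions of human transcription factors were expressed in yeast and captured with glutathione beads. Once given DNA barcodes and pooled alongside a tag-only sample, they were incubated for 30 min at room temperature with 200 nmole of a random double-stranded 16-mer DNA library in Tris/NaCl/DTT/glycerol buffer, then washed, crosslinked (0.1% formaldehyde), proximity-ligated, PCR-amplified and sequenced on an Illumina NextSeq500. The binding signal of each hexamer is its read frequency for a factor divided by its frequency for the tag-only sample.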

ELK1 = target: T2, ELK1 (Homo sapiens, UniProt P19419 1-428); conditions: protein: recombinant; tags: N-terminal GST; dsDNA, one strand shown
T2 sequence: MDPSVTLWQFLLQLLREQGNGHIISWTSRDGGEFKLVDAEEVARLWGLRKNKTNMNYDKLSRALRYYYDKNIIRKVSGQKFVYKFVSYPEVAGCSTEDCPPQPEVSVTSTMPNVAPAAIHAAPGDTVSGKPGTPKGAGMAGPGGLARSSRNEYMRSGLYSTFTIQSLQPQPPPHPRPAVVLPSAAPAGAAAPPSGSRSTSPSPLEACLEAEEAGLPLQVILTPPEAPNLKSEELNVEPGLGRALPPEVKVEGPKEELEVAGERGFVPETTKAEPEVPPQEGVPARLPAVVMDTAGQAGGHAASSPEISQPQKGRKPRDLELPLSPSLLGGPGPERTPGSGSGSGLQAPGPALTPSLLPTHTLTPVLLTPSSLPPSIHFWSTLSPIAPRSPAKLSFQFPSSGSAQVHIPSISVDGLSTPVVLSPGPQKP
Method in brief: as §1

GABPA = target: T3, GABPA (Homo sapiens, UniProt Q06546 1-454); conditions: protein: recombinant; tags: N-terminal GST; dsDNA, one strand shown
T3 sequence: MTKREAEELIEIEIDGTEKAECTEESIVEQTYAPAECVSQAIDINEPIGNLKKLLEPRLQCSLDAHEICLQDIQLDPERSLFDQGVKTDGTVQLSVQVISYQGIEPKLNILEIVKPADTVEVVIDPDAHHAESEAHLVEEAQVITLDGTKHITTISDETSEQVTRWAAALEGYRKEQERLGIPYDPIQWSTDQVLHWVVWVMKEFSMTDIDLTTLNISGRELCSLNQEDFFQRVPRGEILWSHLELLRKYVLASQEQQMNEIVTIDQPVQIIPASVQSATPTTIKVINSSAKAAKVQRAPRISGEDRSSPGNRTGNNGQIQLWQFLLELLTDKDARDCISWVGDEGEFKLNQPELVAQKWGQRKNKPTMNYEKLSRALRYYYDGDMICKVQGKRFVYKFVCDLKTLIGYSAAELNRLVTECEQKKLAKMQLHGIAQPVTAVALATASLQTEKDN
Method in brief: as §1

ERG = target: T4, ERG (Homo sapiens, UniProt P11308 1-479); conditions: protein: recombinant; tags: N-terminal GST; dsDNA, one strand shown
T4 sequence: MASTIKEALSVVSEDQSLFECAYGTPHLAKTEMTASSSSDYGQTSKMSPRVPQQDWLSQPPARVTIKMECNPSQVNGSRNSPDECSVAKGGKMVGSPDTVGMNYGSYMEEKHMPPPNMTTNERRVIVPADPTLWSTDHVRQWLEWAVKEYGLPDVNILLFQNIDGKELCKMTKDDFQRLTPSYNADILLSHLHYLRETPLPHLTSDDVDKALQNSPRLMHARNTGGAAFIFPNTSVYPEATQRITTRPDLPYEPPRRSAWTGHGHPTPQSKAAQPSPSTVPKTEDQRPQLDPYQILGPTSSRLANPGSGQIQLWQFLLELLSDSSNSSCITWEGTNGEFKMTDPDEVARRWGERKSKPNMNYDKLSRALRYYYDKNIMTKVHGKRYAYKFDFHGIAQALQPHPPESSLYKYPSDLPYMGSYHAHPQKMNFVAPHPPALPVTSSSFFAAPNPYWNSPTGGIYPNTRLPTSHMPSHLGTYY
Method in brief: as §1

ELF1 = ELF1 (Homo sapiens, UniProt P32519 1-619); conditions: protein: recombinant; tags: N-terminal GST; dsDNA, one strand shown
ELF1, sequence (P32519 whole entry): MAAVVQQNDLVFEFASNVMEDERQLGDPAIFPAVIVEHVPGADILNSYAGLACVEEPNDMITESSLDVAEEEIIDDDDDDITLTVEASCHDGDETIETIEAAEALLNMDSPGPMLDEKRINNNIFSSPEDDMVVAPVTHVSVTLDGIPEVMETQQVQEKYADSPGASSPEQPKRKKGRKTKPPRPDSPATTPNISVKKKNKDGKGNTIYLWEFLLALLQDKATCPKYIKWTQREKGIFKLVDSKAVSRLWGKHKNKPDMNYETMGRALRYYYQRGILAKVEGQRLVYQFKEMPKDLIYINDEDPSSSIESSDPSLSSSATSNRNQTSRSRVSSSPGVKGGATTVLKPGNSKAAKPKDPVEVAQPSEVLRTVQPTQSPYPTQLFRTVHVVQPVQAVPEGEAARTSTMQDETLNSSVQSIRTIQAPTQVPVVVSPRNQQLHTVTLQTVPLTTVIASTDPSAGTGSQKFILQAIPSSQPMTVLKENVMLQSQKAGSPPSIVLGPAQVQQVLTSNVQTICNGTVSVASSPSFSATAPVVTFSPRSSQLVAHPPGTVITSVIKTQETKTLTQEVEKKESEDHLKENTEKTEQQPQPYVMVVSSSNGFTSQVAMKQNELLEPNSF
Method in brief: as §1

EHF = target: T5, EHF (Homo sapiens, UniProt Q9NZC4 1-300); conditions: protein: recombinant; tags: N-terminal GST; dsDNA, one strand shown
T5 sequence: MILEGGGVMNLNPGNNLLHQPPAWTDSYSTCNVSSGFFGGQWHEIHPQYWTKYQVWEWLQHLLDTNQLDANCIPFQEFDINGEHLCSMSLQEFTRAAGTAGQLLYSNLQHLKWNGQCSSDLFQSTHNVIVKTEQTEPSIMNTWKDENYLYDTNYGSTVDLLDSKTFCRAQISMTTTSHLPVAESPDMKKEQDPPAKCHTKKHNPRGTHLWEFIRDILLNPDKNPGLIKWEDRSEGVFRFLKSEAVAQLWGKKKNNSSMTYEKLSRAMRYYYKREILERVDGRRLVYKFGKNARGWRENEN
Method in brief: as §1

SPI1 = SPI1 (Homo sapiens, UniProt P17947 1-270); conditions: protein: recombinant; tags: N-terminal GST; dsDNA, one strand shown
Method in brief: as §1

SPIB = SPIB (Homo sapiens, UniProt Q01892 1-262); conditions: protein: recombinant; tags: N-terminal GST; dsDNA, one strand shown
SPIB, sequence (Q01892 whole entry): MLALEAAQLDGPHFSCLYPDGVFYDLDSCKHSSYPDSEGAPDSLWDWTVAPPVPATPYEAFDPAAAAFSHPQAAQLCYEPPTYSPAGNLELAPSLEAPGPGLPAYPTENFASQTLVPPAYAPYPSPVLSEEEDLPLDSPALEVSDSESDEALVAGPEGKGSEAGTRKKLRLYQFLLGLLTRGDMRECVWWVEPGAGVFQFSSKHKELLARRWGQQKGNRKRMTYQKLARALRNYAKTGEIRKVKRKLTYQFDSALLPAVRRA
Method in brief: as §1

ELK3 = target: T6, ELK3 (Homo sapiens, UniProt P41970 1-407); conditions: protein: recombinant; tags: N-terminal GST; dsDNA, one strand shown
T6 sequence: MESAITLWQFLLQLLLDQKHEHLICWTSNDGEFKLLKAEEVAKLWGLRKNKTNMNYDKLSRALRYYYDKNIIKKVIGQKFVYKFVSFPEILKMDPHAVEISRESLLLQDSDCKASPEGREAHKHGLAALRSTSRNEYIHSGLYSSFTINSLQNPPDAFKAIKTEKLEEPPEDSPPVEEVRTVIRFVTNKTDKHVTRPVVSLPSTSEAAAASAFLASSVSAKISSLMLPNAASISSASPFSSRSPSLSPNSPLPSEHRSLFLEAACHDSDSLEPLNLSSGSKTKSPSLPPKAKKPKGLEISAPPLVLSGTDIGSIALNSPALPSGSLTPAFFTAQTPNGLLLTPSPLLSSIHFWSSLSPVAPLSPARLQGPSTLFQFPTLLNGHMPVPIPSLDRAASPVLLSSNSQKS
Method in brief: as §1

FEV = target: T7, FEV (Homo sapiens, UniProt Q99581 1-238); conditions: protein: recombinant; tags: N-terminal GST; dsDNA, one strand shown
T7 sequence: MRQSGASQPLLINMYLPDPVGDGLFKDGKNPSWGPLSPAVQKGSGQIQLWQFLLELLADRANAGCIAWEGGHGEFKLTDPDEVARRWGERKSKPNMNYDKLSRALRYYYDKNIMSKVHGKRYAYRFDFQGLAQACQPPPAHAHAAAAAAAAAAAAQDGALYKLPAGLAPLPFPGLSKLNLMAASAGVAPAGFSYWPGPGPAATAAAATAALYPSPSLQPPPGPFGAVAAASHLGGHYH
Method in brief: as §1

ETV5 = ETV5 (Homo sapiens, UniProt P41161 1-510); conditions: protein: recombinant; tags: N-terminal GST; dsDNA, one strand shown
ETV5, sequence (P41161 whole entry): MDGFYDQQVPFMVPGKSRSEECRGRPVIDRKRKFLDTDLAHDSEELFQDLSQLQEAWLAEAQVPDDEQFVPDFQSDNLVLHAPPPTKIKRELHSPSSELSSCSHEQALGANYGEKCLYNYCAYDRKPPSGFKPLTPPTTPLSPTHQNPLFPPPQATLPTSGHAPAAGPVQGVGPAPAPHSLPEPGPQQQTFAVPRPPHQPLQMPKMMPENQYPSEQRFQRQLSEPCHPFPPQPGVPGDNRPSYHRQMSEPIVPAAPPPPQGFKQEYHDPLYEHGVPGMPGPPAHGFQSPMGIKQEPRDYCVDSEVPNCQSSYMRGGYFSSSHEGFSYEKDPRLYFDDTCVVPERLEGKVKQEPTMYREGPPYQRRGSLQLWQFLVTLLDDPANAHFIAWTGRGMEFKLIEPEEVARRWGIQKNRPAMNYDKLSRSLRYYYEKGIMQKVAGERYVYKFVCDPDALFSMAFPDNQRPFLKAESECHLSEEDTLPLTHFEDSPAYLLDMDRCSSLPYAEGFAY
Method in brief: as §1

HSF1 = HSF1 (Homo sapiens, UniProt Q00613 1-529); conditions: protein: recombinant; tags: N-terminal GST; chain copies: 3; dsDNA, one strand shown
HSF1, sequence (Q00613 whole entry): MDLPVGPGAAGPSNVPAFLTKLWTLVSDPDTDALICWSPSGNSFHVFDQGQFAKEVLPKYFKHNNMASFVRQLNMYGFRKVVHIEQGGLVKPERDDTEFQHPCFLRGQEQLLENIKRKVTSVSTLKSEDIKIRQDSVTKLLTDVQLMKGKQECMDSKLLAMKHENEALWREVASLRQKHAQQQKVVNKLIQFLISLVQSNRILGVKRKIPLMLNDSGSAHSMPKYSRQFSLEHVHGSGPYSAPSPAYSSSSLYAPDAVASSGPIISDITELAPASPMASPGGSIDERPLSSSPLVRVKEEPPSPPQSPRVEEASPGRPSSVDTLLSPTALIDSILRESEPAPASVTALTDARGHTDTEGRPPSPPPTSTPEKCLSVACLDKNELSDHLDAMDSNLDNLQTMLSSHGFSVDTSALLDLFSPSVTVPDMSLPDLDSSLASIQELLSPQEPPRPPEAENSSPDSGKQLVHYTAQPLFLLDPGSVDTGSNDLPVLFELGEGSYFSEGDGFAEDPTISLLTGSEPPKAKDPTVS
Method in brief: as §1

SPIC = target: T8, SPIC (Homo sapiens, UniProt Q8N5J4 1-248); conditions: protein: recombinant; tags: N-terminal GST; dsDNA, one strand shown
T8 sequence: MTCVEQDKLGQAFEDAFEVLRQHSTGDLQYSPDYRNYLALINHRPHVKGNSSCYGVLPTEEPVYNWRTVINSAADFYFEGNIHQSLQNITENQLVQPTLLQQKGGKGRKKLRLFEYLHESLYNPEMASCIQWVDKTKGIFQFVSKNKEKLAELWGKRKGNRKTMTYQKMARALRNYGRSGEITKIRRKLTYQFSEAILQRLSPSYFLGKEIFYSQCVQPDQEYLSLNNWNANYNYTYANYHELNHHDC
Method in brief: as §1

ELF4 = ELF4 (Homo sapiens, UniProt Q99607 1-663); conditions: protein: recombinant; tags: N-terminal GST; dsDNA, one strand shown
ELF4, sequence (Q99607 whole entry): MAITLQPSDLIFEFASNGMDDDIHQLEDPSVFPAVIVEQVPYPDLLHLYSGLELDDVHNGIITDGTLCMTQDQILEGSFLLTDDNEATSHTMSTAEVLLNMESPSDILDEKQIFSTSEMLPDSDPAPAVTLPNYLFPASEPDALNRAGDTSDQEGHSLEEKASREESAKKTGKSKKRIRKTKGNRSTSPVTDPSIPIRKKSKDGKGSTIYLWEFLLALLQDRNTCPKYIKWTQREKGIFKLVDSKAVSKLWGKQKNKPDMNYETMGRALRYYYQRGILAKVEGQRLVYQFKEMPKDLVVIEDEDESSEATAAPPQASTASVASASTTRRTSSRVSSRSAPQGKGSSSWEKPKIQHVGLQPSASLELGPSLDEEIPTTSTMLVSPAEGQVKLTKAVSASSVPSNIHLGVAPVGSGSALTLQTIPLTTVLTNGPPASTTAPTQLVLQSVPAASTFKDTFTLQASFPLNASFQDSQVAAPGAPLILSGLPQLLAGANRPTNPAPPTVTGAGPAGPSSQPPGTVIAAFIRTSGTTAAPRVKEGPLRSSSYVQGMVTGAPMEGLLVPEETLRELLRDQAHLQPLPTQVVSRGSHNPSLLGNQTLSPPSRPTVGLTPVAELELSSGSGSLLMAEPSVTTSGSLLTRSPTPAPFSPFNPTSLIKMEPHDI
Method in brief: as §1

ELK4 = target: T9, ELK4 (Homo sapiens, UniProt P28324-2 1-405); conditions: protein: recombinant; tags: N-terminal GST; dsDNA, one strand shown
T9 sequence: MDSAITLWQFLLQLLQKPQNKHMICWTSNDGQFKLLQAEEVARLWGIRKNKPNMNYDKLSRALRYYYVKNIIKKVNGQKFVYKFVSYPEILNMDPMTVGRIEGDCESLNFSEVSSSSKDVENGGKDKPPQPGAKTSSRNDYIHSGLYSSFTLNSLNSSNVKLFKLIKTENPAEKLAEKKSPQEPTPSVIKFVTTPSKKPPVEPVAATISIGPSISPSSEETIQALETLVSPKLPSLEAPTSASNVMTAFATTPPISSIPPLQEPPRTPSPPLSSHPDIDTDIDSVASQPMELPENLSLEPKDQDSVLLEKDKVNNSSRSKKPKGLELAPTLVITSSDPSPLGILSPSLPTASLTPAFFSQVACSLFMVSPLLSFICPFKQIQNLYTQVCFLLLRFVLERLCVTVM
Method in brief: as §1

ETV2 = target: T10, ETV2 (Homo sapiens, UniProt O00321 1-342); conditions: protein: recombinant; tags: N-terminal GST; dsDNA, one strand shown
T10 sequence: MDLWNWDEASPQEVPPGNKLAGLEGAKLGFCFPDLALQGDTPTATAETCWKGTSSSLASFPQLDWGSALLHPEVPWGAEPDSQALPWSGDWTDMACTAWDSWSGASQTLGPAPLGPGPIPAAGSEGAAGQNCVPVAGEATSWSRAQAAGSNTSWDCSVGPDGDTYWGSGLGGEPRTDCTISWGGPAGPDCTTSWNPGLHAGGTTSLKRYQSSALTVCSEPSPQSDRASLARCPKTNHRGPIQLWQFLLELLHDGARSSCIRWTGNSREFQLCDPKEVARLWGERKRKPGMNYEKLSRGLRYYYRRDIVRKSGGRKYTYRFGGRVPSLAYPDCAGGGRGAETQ
Method in brief: as §1

ELF3 = target: T11, ELF3 (Homo sapiens, UniProt P78545 1-371); conditions: protein: recombinant; tags: N-terminal GST; dsDNA, one strand shown
T11 sequence: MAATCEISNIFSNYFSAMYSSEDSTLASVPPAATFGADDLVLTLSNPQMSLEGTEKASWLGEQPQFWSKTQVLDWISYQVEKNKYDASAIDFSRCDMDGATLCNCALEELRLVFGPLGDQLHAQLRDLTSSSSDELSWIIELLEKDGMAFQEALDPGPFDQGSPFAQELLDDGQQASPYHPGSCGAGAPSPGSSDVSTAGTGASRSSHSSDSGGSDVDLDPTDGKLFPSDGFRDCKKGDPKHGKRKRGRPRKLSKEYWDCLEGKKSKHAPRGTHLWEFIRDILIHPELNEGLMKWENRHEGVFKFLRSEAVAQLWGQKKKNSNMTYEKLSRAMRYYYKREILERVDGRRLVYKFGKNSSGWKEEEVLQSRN
Method in brief: as §1

ETV1 = ETV1 (Homo sapiens, UniProt P50549 1-477); conditions: protein: recombinant; tags: N-terminal GST; dsDNA, one strand shown
ETV1, sequence (P50549 whole entry): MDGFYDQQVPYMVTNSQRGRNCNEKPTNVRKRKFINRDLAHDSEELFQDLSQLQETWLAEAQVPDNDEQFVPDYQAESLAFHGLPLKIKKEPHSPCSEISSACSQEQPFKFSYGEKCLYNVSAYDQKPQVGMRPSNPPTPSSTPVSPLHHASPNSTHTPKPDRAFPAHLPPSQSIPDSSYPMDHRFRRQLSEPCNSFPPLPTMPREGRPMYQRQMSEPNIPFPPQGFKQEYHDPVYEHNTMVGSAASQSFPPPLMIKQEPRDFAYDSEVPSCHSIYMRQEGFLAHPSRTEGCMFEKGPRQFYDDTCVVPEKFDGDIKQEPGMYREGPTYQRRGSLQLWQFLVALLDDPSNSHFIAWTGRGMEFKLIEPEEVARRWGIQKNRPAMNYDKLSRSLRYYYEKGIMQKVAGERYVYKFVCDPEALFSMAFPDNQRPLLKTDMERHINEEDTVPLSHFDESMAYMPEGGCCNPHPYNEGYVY
Method in brief: as §1

**Q.** Which results are given for TGACAT?
**A.** binding signal (FLI1): 1.27 fold enrichment (6-mer frequency, TF over GST control); binding signal (ELK1): 1.27 fold enrichment (6-mer frequency, TF over GST control); binding signal (GABPA): 1.31 fold enrichment (6-mer frequency, TF over GST control); binding signal (ERG): 1.19 fold enrichment (6-mer frequency, TF over GST control); binding signal (ELF1): 1.28 fold enrichment (6-mer frequency, TF over GST control); binding signal (EHF): 1.36 fold enrichment (6-mer frequency, TF over GST control); binding signal (SPI1): 1.21 fold enrichment (6-mer frequency, TF over GST control); binding signal (SPIB): 1.19 fold enrichment (6-mer frequency, TF over GST control); binding signal (ELK3): 1.15 fold enrichment (6-mer frequency, TF over GST control); binding signal (FEV): 1.23 fold enrichment (6-mer frequency, TF over GST control); binding signal (ETV5): 1.26 fold enrichment (6-mer frequency, TF over GST control); binding signal (HSF1): 1.01 fold enrichment (6-mer frequency, TF over GST control); binding signal (SPIC): 1.07 fold enrichment (6-mer frequency, TF over GST control); binding signal (ELF4): 1.24 fold enrichment (6-mer frequency, TF over GST control); binding signal (ELK4): 1.3 fold enrichment (6-mer frequency, TF over GST control); binding signal (ETV2): 1.18 fold enrichment (6-mer frequency, TF over GST control); binding signal (ELF3): 1.25 fold enrichment (6-mer frequency, TF over GST control); binding signal (ETV1): 1.23 fold enrichment (6-mer frequency, TF over GST control)
